{
  "source": "PubChem BioAssay AID1069",
  "about": "(NMMLSC, 2008)",
  "test": "LNCaP granularity increase inducers, single-point recheck – cell-based, side scatter shift, flow cytometry, confirmation (AID 1069);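 further: LNCaP human prostate cancer cells in low-serum medium with charcoal-stripped FBS; percent of cells with raised granularity gated so DMSO controls show 10%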",
  "conditions": "LNCaP differentiation, 4 d, stronger effect = higher value",
  "note": "Active and inactive are the calls of the source.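 How the source made its calls: active means high combined rank on largest and smallest cell-count-weighted shift across three tests, rank score above 45, floors 50 and 25 (some results past the limit were not filed as active); inactive means the rest.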",
  "data": [
    {"smiles": "O=C(NCCCN1CCN(c2ccccc2F)CC1)C1CCC(=O)N1C1CCCC1", "note": "(stereo not drawn)", "values": [
      {"measurement": "side scatter shift", "setting": "at 100 µM", "value": "5% (inactive)"},
      {"measurement": "side scatter shift", "setting": "side scatter shift, at 10 µM", "value": 2.35, "unit": "%"}
    ]},
    {"smiles": "Cc1cc(N2CCN(C)CC2)nc2ccc(NC(=O)c3ccc4c(c3)OCO4)cc12", "values": [
      {"measurement": "side scatter shift", "setting": "at 100 µM", "value": "71.9% (active)"},
      {"measurement": "side scatter shift", "setting": "side scatter shift, at 10 µM", "value": 24.6, "unit": "%"}
    ]},
    {"smiles": "COc1ccc(Cc2nc(-c3ccc(-n4cccc4)cc3)no2)cc1OC", "values": [
      {"measurement": "side scatter shift", "setting": "at 100 µM", "value": "23.5% (inactive)"},
      {"measurement": "side scatter shift", "setting": "side scatter shift, at 10 µM", "value": 15.8, "unit": "%"}
    ]},
    {"smiles": "COc1ccc(CCn2c(=N)c(C(=O)NCc3ccco3)cc3c(=O)n4ccccc4nc32)cc1", "values": [
      {"measurement": "side scatter shift", "setting": "at 100 µM", "value": "59.4% (inactive)"},
      {"measurement": "side scatter shift", "setting": "side scatter shift, at 10 µM", "value": 4.85, "unit": "%"}
    ]},
    {"smiles": "CCCCC(=O)NCCc1ccc(S(N)(=O)=O)cc1", "values": [
      {"measurement": "side scatter shift", "setting": "at 100 µM", "value": "12.6% (inactive)"},
      {"measurement": "side scatter shift", "setting": "side scatter shift, at 10 µM", "value": 11.9, "unit": "%"}
    ]},
    {"smiles": "Cc1ccccc1-c1nc(CN2CCC(C(=O)NCCCN3CC(C)CC(C)C3)CC2)c(C)o1", "note": "(stereo not drawn)", "values": [
      {"measurement": "side scatter shift", "setting": "at 100 µM", "value": "54.5% (active)"},
      {"measurement": "side scatter shift", "setting": "side scatter shift, at 10 µM", "value": 78.4, "unit": "%"}
    ]},
    {"smiles": "COc1ccc(-c2cc3c(=O)n(CC(=O)NC4CCN(Cc5ccccc5)CC4)ncn3n2)cc1", "values": [
      {"measurement": "side scatter shift", "setting": "at 100 µM", "value": "36.1% (inactive)"},
      {"measurement": "side scatter shift", "setting": "side scatter shift, at 10 µM", "value": 5.5, "unit": "%"}
    ]},
    {"smiles": "Nc1cccc2cnccc12", "values": [
      {"measurement": "side scatter shift", "setting": "at 100 µM", "value": "4.1% (inactive)"},
      {"measurement": "side scatter shift", "setting": "side scatter shift, at 10 µM", "value": 6.95, "unit": "%"}
    ]},
    {"smiles": "CCOc1ccc(-n2cc(C(=O)N3CCC(C)CC3)c3cc(OC)c(OC)cc3c2=O)cc1", "values": [
      {"measurement": "side scatter shift", "setting": "at 100 µM", "value": "16.3% (inactive)"},
      {"measurement": "side scatter shift", "setting": "side scatter shift, at 10 µM", "value": 18.7, "unit": "%"}
    ]},
    {"smiles": "COc1ccc(-c2oc3ncn(CCN4CCOCC4)c(=N)c3c2-c2ccc(OC)cc2)cc1", "values": [
      {"measurement": "side scatter shift", "setting": "at 100 µM", "value": "42.3% (inactive)"},
      {"measurement": "side scatter shift", "setting": "side scatter shift, at 10 µM", "value": 19.7, "unit": "%"}
    ]},
    {"smiles": "c1ccc(OCCCn2nnc(-c3cccnc3)n2)cc1", "values": [
      {"measurement": "side scatter shift", "setting": "at 100 µM", "value": "15.4% (inactive)"},
      {"measurement": "side scatter shift", "setting": "side scatter shift, at 10 µM", "value": 3.1, "unit": "%"}
    ]},
    {"smiles": "CCN1CCN(CCNC(=O)C2CCCN(Cc3nc(-c4cccc(Cl)c4)oc3C)C2)CC1", "note": "(stereo not drawn)", "values": [
      {"measurement": "side scatter shift", "setting": "at 100 µM", "value": "14.3% (inactive)"},
      {"measurement": "side scatter shift", "setting": "side scatter shift, at 10 µM", "value": 32.2, "unit": "%"}
    ]},
    {"smiles": "COCCCN(C(=O)Nc1ccccc1)C(C)c1ccncc1", "note": "(stereo not drawn)", "values": [
      {"measurement": "side scatter shift", "setting": "at 100 µM", "value": "9.2% (inactive)"},
      {"measurement": "side scatter shift", "setting": "side scatter shift, at 10 µM", "value": 2.8, "unit": "%"}
    ]},
    {"smiles": "COC(=O)c1ccccc1S(=O)(=O)N(Cc1cc2cc3c(cc2[nH]c1=O)OCO3)C1CCCCC1", "values": [
      {"measurement": "side scatter shift", "setting": "at 100 µM", "value": "50% (inactive)"},
      {"measurement": "side scatter shift", "setting": "side scatter shift, at 10 µM", "value": 8.05, "unit": "%"}
    ]}
  ]
}
